Results on 5 molecules are retold here after PubChem BioAssay (EPA / NIEHS).

In experiment [1] the target is Hypoxia-inducible factor 1-alpha (Homo sapiens) (UniProt Q16665). Kind of experiment: ATG_HIF1a_CIS: Attagene CIS-FACTORIAL HepG2 Assay for human Hypoxia Inducible Factor 1 (HIF1A) (AID 2282951; active = hit-call score of the fitted dose curve at least 0.9, where 1 is the maximum; inactive = score below 0.9). To be noted: HepG2 Attagene cis-factorial HIF1a reporter transcription; actives raise or lower the signal. The gist of the method:
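Transient MRTU transfection of human HepG2 liver cells, 24 h compound treatment, then total RNA isolation, oligo(dT) reverse transcription, PCR amplification, fluorescent labelling and capillary electrophoresis of reporter fragments. Gain or loss relative to DMSO.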

A short description of experiment [2]: ATG_PPRE_CIS: Attagene CIS-FACTORIAL HepG2 Assay for human Peroxisome Proliferator-activated Response Element (PPRE) (AID 2282958; active = hit-call score of the fitted dose curve at least 0.9, where 1 is the maximum; inactive = score below 0.9). To be noted: HepG2 PPRE cis-element reporter, Attagene transcription factor profiling; actives raise or lower the signal. In short, it runs like this:
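HepG2, transient MRTU transfection (cis promoter elements, endogenous TFs). 24 h dosing. RNA → oligo(dT) RT → PCR → 6-FAM primer extension → HpaI digest → CE. Bidirectional fit vs DMSO.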

A short description of experiment [3]: ATG_M_19_TRANS: Attagene TRANS-FACTORIAL HepG2 Assay for M19 Transcription Factor (Internal Marker) (AID 2282974). To be noted: HepG2 Attagene TRANS-FACTORIAL M19 internal marker reporter. The gist of the method:
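Fluorescence of 6-FAM-labelled reporter cDNA fragments, separated by capillary electrophoresis, served as the readout. These derived from HepG2 cells carrying transfected GAL4-UAS reporter units after 24 h dosing, with DMSO as negative control.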

Experiment [4] can be described thus: ATG_GAL4_TRANS: Attagene TRANS-FACTORIAL HepG2 Assay for GAL4 (Internal Marker) (AID 2282976). As to conditions: HepG2 Attagene TRANS GAL4 internal marker reporter. In short, it runs like this: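 Background-control readout: GAL4-UAS reporter transcript in transiently transfected HepG2 cells after 24 h compound exposure. Measured by RT-PCR, 6-FAM primer extension, HpaI digest and capillary electrophoresis; gain-of-signal fit versus DMSO.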

The target of experiment [5] is Glucocorticoid receptor (Homo sapiens) (UniProt P04150). The experiment in a line: ATG_GR_TRANS: Attagene TRANS-FACTORIAL HepG2 Assay for human Glucocorticoid Receptor (GR) (AID 2282978).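 Note: activators score as hits since higher reporter transcript over DMSO is fitted.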 As to conditions: HepG2 Attagene TRANS GR reporter, mRNA transcription. The gist of the method: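 Fluorescent capillary-electrophoresis quantitation of reporter mRNA is the readout, taken 24 h after dosing human HepG2 cells carrying transiently transfected GAL4-UAS reporter units activated by chimeric NR-GAL4 fusions; activity scored as induction over DMSO.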

The target of experiment [6] is Oxysterols receptor LXR-alpha (Homo sapiens) (UniProt Q13133). The experiment in a line: ATG_LXRa_TRANS: Attagene TRANS-FACTORIAL HepG2 Assay for human Liver X Receptor alpha (LXRa) (AID 2282980). As to conditions: HepG2 Attagene TRANS reporter, LXRa transactivation. The gist of the method:
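HepG2 cells transiently transfected with GAL4-UAS reporter units for chimeric NR-Gal4 proteins, exposed to chemicals for 24 h. Reporter mRNA quantified by RT-PCR and capillary electrophoresis; gain of signal fitted relative to DMSO.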

Experiment [7] deals with human Peroxisome Proliferator-activated Receptor alpha (PPARa), PPARA (gene 5465) (UniProt Q07869). Kind of experiment: ATG_PPARa_TRANS: Attagene TRANS-FACTORIAL HepG2 Assay for human Peroxisome Proliferator-activated Receptor alpha (PPARa) (AID 2283001). In short, it runs like this: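 HepG2 cells transiently transfected with multiplexed GAL4-UAS reporter units and chimeric NR-Gal4 constructs were dosed for 24 h. Reporter mRNA was measured by RT-PCR with fluorescent labelling and capillary electrophoresis; gain of signal fitted against DMSO.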

For experiment [8], the target named is human Peroxisome Proliferator-activated Receptor delta (PPARd), PPARD (gene 5467) (UniProt Q03181). The experiment in a line: ATG_PPARd_TRANS: Attagene TRANS-FACTORIAL HepG2 Assay for human Peroxisome Proliferator-activated Receptor delta (PPARd) (AID 2283002). The gist of the method: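 Multiplexed trans-activation format: HepG2 liver cells expressing exogenous NR-Gal4 chimeras and GAL4-UAS reporters were exposed for 24 h. Reporter mRNA was detected by RT-PCR with capillary electrophoresis fluorescence; activity fitted as gain of signal relative to DMSO.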

Experiment [9] concerns the target Peroxisome proliferator-activated receptor gamma (Homo sapiens) (UniProt P37231). Kind of experiment: ATG_PPARg_TRANS: Attagene TRANS-FACTORIAL HepG2 Assay for human Peroxisome Proliferator-activated Receptor-gamma (PPARg) (AID 2283007). The gist of the method:
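Transient transfection of HepG2 with GAL4-UAS-driven reporter units; chemical dosing 24 h; total RNA → oligo(dT) RT → PCR with reporter primers → 6-FAM primer extension → HpaI digest 2 h 37 C → capillary electrophoresis. Positive direction vs DMSO.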

A short description of experiment [10]: TOX21_p53_BLA_p3_viability: Viability Assessment in the Tox21 HCT-116 p53 Agonism Beta-lactamase Assay, Phase 3 (AID 2283593).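 Note: cells exposed to compound for 16 h before reading.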 The gist of the method:
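HCT-116 cells (4000/well) rested 5 h at 37C, then got DMSO compounds by pin tool (217-fold dilution) for 16 h at 37C, 5% CO2. After the bla read, CellTiter-Glo was added and luminescence read at 30 min, room temperature.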

The nature of experiment [11]: TOX21_p53_BLA_p4_viability: Viability Assessment in the Tox21 HCT-116 p53 Agonism Beta-lactamase Assay, Phase 4 (AID 2283597).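 Note: hits lower the luminescence signal meaning cytotoxicity.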 In short, it runs like this: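 HCT-116 p53-bla cells, 4000/well, dosed after 5 h attachment and incubated 16 h at 37 °C, 5% CO2. Viability from CellTiter-Glo ATP luminescence after 30 min at room temperature, taken after the beta-lactamase read; loss of signal indicates cytotoxicity.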

For experiment [12], the target named is Nuclear receptor subfamily 1 group I member 3 (Homo sapiens) (UniProt Q14994). Kind of experiment: ATG_CAR_TRANS: Attagene TRANS-FACTORIAL HepG2 Assay for human Constitutive Androstane Receptor (CAR) (AID 2282969).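 Note: activators raise reporter mRNA above DMSO so AC50 marks induction.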 As to conditions: HepG2 Attagene TRANS-FACTORIAL CAR reporter. In short, it runs like this:
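HepG2 cells transiently transfected with multiplexed GAL4-UAS reporter units expressing chimeric NR-Gal4 proteins; compound exposure 24 h. Reporter mRNA measured by RT-PCR, 6-FAM labelling, HpaI digestion and capillary electrophoresis; gain-of-signal fitted against DMSO baseline.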

Experiment [13] deals with Nuclear receptor subfamily 4 group A member 2 (Homo sapiens) (UniProt P43354). The experiment in a line: ATG_NURR1_TRANS: Attagene TRANS-FACTORIAL HepG2 Assay for human Nuclear Receptor Related Protein 1 (NURR1) (AID 2282985). To be noted: HepG2 Attagene TRANS reporter, mRNA readout. The gist of the method:
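HepG2 cells transiently transfected with GAL4-UAS reporter units and chimeric NR-Gal4 constructs; chemical exposure 24 h. Reporter mRNA quantified by RT-PCR, fluorescent labelling and capillary electrophoresis; gain of signal fitted relative to DMSO baseline.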

Experiment [14] addresses human Vitamin D Receptor (VDR), VDR (gene 7421) (UniProt P11473). The experiment in a line: ATG_VDR_TRANS: Attagene TRANS-FACTORIAL HepG2 Assay for human Vitamin D Receptor (VDR) (AID 2283022). In short, it runs like this: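 HepG2 cells were transiently transfected with GAL4-UAS reporter units and a chimeric VDR-Gal4 construct, then dosed for 24 hours. Reporter mRNA was quantified by RT-PCR, fluorescent labeling, HpaI digestion and capillary electrophoresis; gain of signal analysed vs DMSO.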

Experiment [15] can be described thus: ACEA_ER_AUC_viability: ACEA Biosciences xCELLigence Real-Time Cell Analysis on Estrogen Receptor Agonism for Viability (AID 2283782).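 Note: continuous compound exposure with impedance area under curve over 80 h; hit means loss of impedance signal meaning reduced cell growth or viability.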 The gist of the method:
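T-47D human breast cells in phenol red-free RPMI1640 with 10% charcoal-stripped FBS were dosed with an 8-point 1:4 dilution series from 100 uM top final concentration, in duplicate. Impedance-based growth was followed for 80 h; AUC analysed versus DMSO.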

Experiment [16] addresses human RAR-related Orphan Receptor beta (RORb), RORB (gene 6096) (UniProt Q92753). Kind of experiment: ATG_RORb_TRANS: Attagene TRANS-FACTORIAL HepG2 Assay for human RAR-related Orphan Receptor beta (RORb) (AID 2283010). In short, it runs like this: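 HepG2 cells were transiently transfected with multiplexed GAL4-UAS reporter units expressing chimeric nuclear receptor–GAL4 proteins, then dosed for 24 h. Reporter mRNA was quantified by RT-PCR with fluorescent labelling and capillary electrophoresis; gain of signal was fitted relative to DMSO.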

For experiment [17], the target named is human Thyroid Receptor alpha (THRa1), THRA (gene 7067) (UniProt P10827). Kind of experiment: ATG_THRa1_TRANS: Attagene TRANS-FACTORIAL HepG2 Assay for human Thyroid Receptor alpha (THRa1) (AID 2283014). In short, it runs like this: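 HepG2 cells transiently transfected with chimeric NR-Gal4 and GAL4-UAS reporter units, dosed 24 h. Reporter mRNA quantified by RT-PCR, fluorescent labeling, HpaI digestion and capillary electrophoresis; gain-of-signal fit versus DMSO.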

Inconclusive results are not listed. Some structures have more than one record in an assay (separate samples or runs), and their calls can disagree. The source made the active and inactive calls. Rule for the calls, unless noted: active = hit-call score of the fitted dose curve at least 0.9, where 1 is the maximum; inconclusive = response in the unintended direction; inactive = score below 0.9.

Chain of Hypoxia-inducible factor 1-alpha (Homo sapiens) (Q16665 whole entry, looked up, the tested form may be a part): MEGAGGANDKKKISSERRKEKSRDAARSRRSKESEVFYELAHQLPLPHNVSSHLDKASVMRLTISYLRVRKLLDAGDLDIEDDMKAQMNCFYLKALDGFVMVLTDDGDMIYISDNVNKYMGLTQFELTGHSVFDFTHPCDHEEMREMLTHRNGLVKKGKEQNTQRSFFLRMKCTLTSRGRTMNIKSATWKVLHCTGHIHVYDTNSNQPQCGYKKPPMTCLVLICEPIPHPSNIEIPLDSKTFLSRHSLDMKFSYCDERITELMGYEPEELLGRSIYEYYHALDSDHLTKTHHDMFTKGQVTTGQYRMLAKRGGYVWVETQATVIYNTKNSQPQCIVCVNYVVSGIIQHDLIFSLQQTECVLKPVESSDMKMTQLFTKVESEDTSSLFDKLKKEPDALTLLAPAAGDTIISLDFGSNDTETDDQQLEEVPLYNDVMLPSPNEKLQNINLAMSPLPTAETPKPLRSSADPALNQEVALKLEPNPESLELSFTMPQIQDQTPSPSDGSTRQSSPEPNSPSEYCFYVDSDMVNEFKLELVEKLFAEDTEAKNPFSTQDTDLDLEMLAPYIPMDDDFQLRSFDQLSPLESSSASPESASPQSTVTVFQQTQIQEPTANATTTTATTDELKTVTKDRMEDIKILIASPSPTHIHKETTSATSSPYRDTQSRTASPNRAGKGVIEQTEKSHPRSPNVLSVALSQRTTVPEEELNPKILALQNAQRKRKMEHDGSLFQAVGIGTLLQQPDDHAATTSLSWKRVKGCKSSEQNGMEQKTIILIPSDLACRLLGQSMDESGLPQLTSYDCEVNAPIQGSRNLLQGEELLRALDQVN
Chain of Peroxisome proliferator-activated receptor gamma (Homo sapiens) (P37231 whole entry, looked up, the tested form may be a part): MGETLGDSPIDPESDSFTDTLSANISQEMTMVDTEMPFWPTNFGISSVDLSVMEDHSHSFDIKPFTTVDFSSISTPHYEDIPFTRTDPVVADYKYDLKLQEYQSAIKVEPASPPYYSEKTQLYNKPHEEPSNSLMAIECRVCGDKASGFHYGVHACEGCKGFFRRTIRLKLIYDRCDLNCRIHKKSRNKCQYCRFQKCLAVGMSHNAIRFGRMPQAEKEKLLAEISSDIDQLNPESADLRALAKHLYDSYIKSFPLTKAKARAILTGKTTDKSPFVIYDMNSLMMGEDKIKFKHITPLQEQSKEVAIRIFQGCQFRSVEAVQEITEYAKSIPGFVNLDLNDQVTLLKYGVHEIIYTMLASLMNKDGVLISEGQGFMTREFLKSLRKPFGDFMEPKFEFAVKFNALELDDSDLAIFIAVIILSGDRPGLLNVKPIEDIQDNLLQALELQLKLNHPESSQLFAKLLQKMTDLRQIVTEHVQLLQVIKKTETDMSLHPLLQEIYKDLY
Chain of Oxysterols receptor LXR-alpha (Homo sapiens) (Q13133 whole entry, looked up, the tested form may be a part): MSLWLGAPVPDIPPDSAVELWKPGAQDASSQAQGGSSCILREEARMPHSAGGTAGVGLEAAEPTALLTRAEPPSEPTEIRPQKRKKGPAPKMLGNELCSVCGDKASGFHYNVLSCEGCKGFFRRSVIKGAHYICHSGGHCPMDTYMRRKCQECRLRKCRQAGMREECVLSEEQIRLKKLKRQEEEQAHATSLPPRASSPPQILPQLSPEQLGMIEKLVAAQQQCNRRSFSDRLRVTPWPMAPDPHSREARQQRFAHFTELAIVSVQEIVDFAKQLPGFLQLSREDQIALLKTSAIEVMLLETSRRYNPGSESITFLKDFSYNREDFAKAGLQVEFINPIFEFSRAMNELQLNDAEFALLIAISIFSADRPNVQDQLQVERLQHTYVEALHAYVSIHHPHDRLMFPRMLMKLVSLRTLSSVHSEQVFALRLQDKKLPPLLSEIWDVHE
Chain of Nuclear receptor subfamily 4 group A member 2 (Homo sapiens) (P43354 whole entry, looked up, the tested form may be a part): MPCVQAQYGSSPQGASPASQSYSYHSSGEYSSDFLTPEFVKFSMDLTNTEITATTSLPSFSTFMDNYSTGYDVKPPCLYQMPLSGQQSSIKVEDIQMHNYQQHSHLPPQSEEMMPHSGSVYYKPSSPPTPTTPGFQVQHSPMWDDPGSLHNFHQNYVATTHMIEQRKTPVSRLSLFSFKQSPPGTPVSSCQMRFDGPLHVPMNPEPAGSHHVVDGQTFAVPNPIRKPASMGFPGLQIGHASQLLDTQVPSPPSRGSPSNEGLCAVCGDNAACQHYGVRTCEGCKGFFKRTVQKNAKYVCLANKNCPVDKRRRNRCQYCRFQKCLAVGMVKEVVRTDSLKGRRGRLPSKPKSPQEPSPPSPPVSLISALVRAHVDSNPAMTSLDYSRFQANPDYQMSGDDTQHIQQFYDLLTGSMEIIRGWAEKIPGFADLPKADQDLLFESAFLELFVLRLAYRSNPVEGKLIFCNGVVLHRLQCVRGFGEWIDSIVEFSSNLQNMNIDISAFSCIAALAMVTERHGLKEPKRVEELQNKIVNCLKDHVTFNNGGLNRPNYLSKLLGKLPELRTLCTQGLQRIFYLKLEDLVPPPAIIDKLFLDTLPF
Chain of human Vitamin D Receptor (VDR), VDR (gene 7421) (P11473 whole entry, looked up, the tested form may be a part): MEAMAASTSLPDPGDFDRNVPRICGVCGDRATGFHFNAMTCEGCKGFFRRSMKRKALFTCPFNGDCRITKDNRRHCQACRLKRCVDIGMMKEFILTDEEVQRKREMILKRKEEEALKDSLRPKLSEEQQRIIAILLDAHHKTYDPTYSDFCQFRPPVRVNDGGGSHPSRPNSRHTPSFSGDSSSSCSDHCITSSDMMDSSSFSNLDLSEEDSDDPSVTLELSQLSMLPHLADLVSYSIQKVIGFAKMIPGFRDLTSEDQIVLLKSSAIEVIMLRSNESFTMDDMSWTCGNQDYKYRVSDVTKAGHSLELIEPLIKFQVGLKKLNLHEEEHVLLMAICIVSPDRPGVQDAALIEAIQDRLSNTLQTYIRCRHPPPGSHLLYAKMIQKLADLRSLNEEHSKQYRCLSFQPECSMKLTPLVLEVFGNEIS
Chain of Nuclear receptor subfamily 1 group I member 3 (Homo sapiens) (Q14994 whole entry, looked up, the tested form may be a part): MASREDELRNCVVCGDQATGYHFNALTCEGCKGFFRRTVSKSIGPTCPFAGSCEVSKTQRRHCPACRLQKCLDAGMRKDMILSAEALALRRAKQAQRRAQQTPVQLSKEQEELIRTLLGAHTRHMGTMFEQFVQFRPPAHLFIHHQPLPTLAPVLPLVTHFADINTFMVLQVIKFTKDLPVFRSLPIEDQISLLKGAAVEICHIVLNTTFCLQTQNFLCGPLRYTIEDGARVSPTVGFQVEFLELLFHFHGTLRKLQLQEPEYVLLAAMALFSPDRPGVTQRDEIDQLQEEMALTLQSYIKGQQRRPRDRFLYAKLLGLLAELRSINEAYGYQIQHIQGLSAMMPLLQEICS
Chain of human Peroxisome Proliferator-activated Receptor alpha (PPARa), PPARA (gene 5465) (Q07869 whole entry, looked up, the tested form may be a part): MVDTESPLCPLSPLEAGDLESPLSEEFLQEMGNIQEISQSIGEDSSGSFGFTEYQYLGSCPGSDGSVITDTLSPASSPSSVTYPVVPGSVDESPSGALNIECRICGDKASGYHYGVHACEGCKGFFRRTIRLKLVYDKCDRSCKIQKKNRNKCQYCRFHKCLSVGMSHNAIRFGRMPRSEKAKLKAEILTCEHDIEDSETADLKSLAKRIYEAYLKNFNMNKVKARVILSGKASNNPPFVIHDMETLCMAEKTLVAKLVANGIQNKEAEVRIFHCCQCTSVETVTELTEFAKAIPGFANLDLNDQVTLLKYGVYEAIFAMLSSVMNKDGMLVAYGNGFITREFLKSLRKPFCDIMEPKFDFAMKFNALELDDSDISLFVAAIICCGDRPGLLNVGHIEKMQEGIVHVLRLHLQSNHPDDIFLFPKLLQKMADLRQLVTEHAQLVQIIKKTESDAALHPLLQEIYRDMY
Chain of Glucocorticoid receptor (Homo sapiens) (P04150 whole entry, looked up, the tested form may be a part): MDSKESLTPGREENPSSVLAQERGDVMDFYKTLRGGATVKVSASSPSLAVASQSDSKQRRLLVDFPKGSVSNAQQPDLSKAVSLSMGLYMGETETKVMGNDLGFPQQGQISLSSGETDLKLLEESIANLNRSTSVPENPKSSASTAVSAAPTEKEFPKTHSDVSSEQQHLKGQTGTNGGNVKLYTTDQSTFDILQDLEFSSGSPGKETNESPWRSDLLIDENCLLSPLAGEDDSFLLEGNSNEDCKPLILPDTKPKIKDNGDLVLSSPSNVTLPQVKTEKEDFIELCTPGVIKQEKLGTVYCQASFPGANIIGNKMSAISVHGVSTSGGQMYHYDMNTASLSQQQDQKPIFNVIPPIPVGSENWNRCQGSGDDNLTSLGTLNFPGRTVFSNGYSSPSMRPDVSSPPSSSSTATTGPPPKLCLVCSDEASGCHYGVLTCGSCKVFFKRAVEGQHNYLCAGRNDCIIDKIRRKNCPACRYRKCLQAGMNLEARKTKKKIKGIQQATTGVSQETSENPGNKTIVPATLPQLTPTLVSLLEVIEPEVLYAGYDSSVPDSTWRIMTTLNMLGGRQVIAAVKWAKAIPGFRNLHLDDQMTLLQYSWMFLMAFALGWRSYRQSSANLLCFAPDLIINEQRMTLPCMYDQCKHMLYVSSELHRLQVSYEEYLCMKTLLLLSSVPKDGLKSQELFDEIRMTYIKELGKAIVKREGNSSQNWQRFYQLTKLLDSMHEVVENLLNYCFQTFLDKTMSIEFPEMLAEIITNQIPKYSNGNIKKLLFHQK
Chain of human Thyroid Receptor alpha (THRa1), THRA (gene 7067) (P10827 whole entry, looked up, the tested form may be a part): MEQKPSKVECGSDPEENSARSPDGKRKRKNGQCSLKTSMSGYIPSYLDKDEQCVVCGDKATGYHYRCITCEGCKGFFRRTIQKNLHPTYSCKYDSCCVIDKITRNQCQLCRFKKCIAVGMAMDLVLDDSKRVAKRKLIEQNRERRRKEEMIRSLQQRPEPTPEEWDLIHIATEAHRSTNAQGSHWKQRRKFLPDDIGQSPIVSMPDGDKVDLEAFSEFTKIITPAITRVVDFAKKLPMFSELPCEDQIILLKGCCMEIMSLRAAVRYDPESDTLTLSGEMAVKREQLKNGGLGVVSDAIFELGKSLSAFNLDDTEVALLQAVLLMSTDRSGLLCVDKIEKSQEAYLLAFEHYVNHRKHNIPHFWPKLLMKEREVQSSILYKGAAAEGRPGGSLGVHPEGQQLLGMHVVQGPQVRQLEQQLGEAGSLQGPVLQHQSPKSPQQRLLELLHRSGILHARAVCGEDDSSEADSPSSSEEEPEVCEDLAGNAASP

Take `CC(C)n1c(/C=C/[C@@H](O)C[C@@H](O)CC(=O)O)c(-c2ccc(F)cc2)c2ccccc21`: the call in [1], in experiment [3], in experiment [4], in [5], in experiment [6] and in [7] was inactive. Besides, the molecule was called inactive in [8], in [10] and in [11]. In addition, the AC50 in [2] was 36.3 µM (active); in experiment [9], 5.07 µM (active); in experiment [11] it was 43.3 µM (active).

On to `CCCCCCCCCCCCCC`, for which the result in experiment [1], in experiment [12], in [3], in [4], in experiment [6] and in [13] was inactive. Moreover, the molecule was classed as inactive in [14] and in [15].

As to `C=C(C)C(=O)OCCCCCC`, the result in [1], in experiment [2], in experiment [4], in [5], in experiment [6] and in experiment [13] was inactive. Further, the call in [7], in experiment [9], in experiment [16], in experiment [17], in [14] and in experiment [11] was inactive.

Take `CC1=C(CC=O)C(C)(C)CCC1`: the molecule was called inactive in experiment [1], in experiment [6], in [13], in [9], in experiment [16] and in experiment [14]. The AC50 in experiment [15] is 64.2 µM (active).

As to `CN(C)c1ccc(C(c2ccccc2)c2ccc(N(C)C)cc2)cc1`, the result in [12], in [3], in experiment [4], in experiment [13], in experiment [17] and in experiment [10] was inactive. Besides, the molecule was classed as inactive in experiment [11]. The AC50 in experiment [15] is 75.8 µM (active).

In general, AC50 refers to the midpoint of the concentration-response curve, whichever way the signal moves.
